The record followed here is PubChem BioAssay (NCI).

This is part of a sample that, as a whole, favours compounds with a hit. Of some 83,000 tested, about 20% had one in any assay.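 Each cell line was grown in a 96-well plate and treated with one concentration of compound for 48 hours. Values below 10 were considered active.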 Values without a mark were called inactive. Activity calls are given as the source filed them.

Common to all, as to experiment: NCI-60 one-dose screen, 48 h (100 = growth as untreated, 0 = no growth, -100 = all killed)
Common to all, as to settings: 10 µM

Assay [1] relates to SK-MEL-2 melanoma.
Assay [2] concerns EKVX NSCLC.
Assay [3] concerns SN12C renal.
In assay [4] the test system is UO-31 renal.
Assay [5] deals with TK-10 renal.
Assay [6] relates to ACHN renal.
Assay [7] has as its system CAKI-1 renal.
In assay [8] the test system is A498 renal.
Assay [9] relates to MOLT-4 leukemia.
Assay [10] has as its system SR leukemia.
Assay [11] concerns RPMI-8226 leukemia.
The test system of assay [12] is OVCAR-8 ovarian.
Assay [13] has as its system OVCAR-5 ovarian.
For assay [14], the system named is SK-OV-3 ovarian.
Assay [15] has as its system IGROV1 ovarian.
The subject of assay [16] is OVCAR-3 ovarian.
The subject of assay [17] is HS 578T breast.
Assay [18] relates to NCI/ADR-RES ovarian.
Assay [19] deals with OVCAR-4 ovarian.

As to `Nc1cc(Br)c(-c2nn3c(CCC(=O)c4nc5ccccc5[nH]4)nnc3s2)c(Br)c1`, the growth in [1] was 100%; in assay [2], 95.5%; in assay [3], 97.7%; in [4] it was 71.1%; in [5], 117%; in [6] it was 99.8%. Besides, the growth in assay [7] is 95.4%; in assay [8], 65.6%; in assay [9] it was 84.9%; in [10] it was 88.1%; in [11], 85.1%; in assay [12], 96.5%. Also, the growth in assay [13] was 122%; in [14] it was 113%; in assay [15] it was 101%; in assay [16], 105%; in assay [17], 90%; in assay [18] it was 97.3%.
`O=[N+]([O-])c1cccc(/C=N/NC(=S)NC23CC4CC(CC(C4)C2)C3)c1`: the growth in [1] was 96%; in [2], 71.2%; in assay [3], 83.1%; in assay [4], 89.9%; in assay [5], 96.6%; in assay [6] it was 49.6%. In addition, the growth in assay [7] is 89.9%; in [8], 97.1%; in [9] it was 96.3%; in assay [10] it was 81.4%; in assay [11], 93.1%; in assay [12] it was 40.6%. In addition, the growth in [13] is 101%; in [19], 39.5%; in assay [14], 62.4%; in [15] it was 76.3%; in assay [16], 85.9%; in assay [17], 67.5%. In addition, in assay [18], the growth is 67.2%.
Turning to `Cc1c[nH]c(=O)n(Cc2nnc(CCC(=O)c3nc4ccccc4[nH]3)o2)c1=O`, the growth in [1] is 25.2%; in [2], 54.9%; in [3], 30.2%; in [4], 44.2%; in [5], 64.1%; in assay [6], 61.1%. In addition, the growth in [7] was 63.5%; in [8], 11.5%; in assay [9] it was 9.42% (active); in assay [10] it was 4.57% (active); in assay [11], 17.2%; in [12], 21%. Moreover, the growth was 13.8% in assay [13]; -7.95% (active) in assay [14]; 47.8% in [15]; -14.8% (active) in [16]; 10.2% in assay [17]; 90.7% in assay [18].
As for `COc1cc(Cc2cc(-c3ccccc3)n[nH]c2=O)cc(OC)c1OC`, the growth is 56.6% in assay [1]; 43.6% in assay [2]; 72.9% in [3]; 58.3% in assay [4]; 75.5% in [5]; 86.4% in assay [6]. Also, the growth in [7] was 64.6%; in assay [8], 69%; in [9] it was 30.9%; in [10] it was 25%; in assay [11] it was 53.5%; in assay [12] it was 75.2%. The growth was 93.1% in assay [13]; 70.1% in [19]; 71.2% in assay [14]; 63.3% in [15]; 47.2% in assay [16]; 68.2% in [17]. Moreover, the growth in assay [18] was 28.8%.
For `CC(C)(C)c1ccc(S(=O)(=O)Oc2ccc(NC(=O)C3CCCCC3)cc2)cc1`, the growth in assay [1] was 31.6%; in assay [2], 23.8%; in assay [3], 60.2%; in [4], 38%; in assay [5], 57.8%; in assay [6], 25.7%. The growth was 58.3% in assay [7]; 90% in [8]; 33.5% in assay [9]; 42.6% in assay [10]; 13.6% in [11]; 51% in assay [12]. Besides, the growth is 85.1% in assay [13]; 47.5% in assay [19]; 76.3% in assay [15]; 40.7% in assay [16]; 81.4% in [17]; 29.8% in assay [18].
With `CC(=O)N[C@H](C(=O)N[C@@H](CCCNC(=N)N)C(=O)N[C@@H](CCCCN)C(=O)N[C@@H](CCCNC(=N)N)C(=O)NC(C(=O)N[C@@H](CC(C)C)C(=O)N[C@@H](CCCNC(=N)N)C(=O)N[C@@]1(C)CCC/C=C\CCC[C@@](C)(C(=O)N[C@@H](CCCNC(=N)N)C(=O)N[C@@H](CCC(=O)O)C(=O)N[C@@H](CC(C)C)C(=O)N[C@H](C(=O)N[C@@H](CCC(=O)O)C(N)=O)C(C)C)NC(=O)[C@H](CCC(N)=O)NC(=O)[C@H](CC(C)C)NC(=O)[C@H](CC(C)C)NC1=O)[C@@H](C)O)C(C)C` (some centres undefined), the growth is -6.77% (active) in assay [1]; 0.7% (active) in assay [2]; -52% (active) in assay [3]; 78.5% in assay [4]; -37.3% (active) in assay [5]; 41.2% in [6]. The growth was 32.3% in [7]; 26.9% in assay [8]; 32.7% in assay [9]; 14% in assay [10]; -11% (active) in assay [11]; 9.08% (active) in assay [12]. In addition, the growth in assay [13] was 25.5%; in [19] it was 75.9%; in assay [14], 53.3%; in [15], 60.3%; in assay [16], 16.8%; in [17], -53.9% (active). For the same molecule, the growth in assay [18] was 17.3%.
On to `CC[C@@H](C(=O)[C@H](C)[C@H](O)[C@@H](C)[C@H]1O[C@H]([C@@H](CC)C(=O)N(CC)CC)CC[C@H]1C)C1O[C@]2(C=C[C@@H](O)[C@]3(CC[C@@](C)([C@H]4CC[C@](O)(CC)[C@H](C)O4)O3)O2)[C@H](C)C[C@@H]1C` (some centres undefined), for which the growth in assay [1] is 0.113% (active); in assay [2], 1.82% (active); in [3] it was 17.4%; in assay [4] it was -5.88% (active); in [5], 24.3%; in [6], 5.95% (active). Besides, the growth in assay [7] was 8.82% (active); in assay [8], 13.8%; in [9], 28.9%; in assay [10], 55.5%; in assay [12] it was 25.4%; in assay [13] it was 32%. Further, the growth in assay [19] is 28.2%; in assay [14] it was 20.8%; in assay [15], 19.8%; in [16], 14.3%; in assay [17], 24.1%; in assay [18], 5.44% (active).
